FBW7 activator = activators of human E3 ligase FBW7 | AID 1259310 | hit rate 0.13% among 650,000 | AlphaScreen FBW7–phospho-cyclin E peptide binding, activator screen | Q969H0 | normalized activity (activation), % at 26.1 µM; in the data active = normalized activity above about 1.9%;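 note: purified mutant Fbw7 with reduced substrate affinity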
TEAD-YAP block = TEAD-YAP interaction inhibition; HEK-TIYL cells, TEAD-Gal4/YAP UAS-luciferase luminescence; inhibition, % at 9.12 µM; hit rate 1.4% among 640,000; in the data active = inhibition above about 32%;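 note: 0% = median of test compound wells and 100% = reference inhibitor wells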
MITF primary = human MITF inhibition, primary screen | O75030 | AlphaScreen MITF homodimerization, bead proximity signal | inhibition, % at 2.6 µM | hit rate 0.91% among 650,000 | AID 1259374; in the data active = inhibition above about 50%;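 note: 0% = vehicle wells with protein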
Target sequence (O75030 whole entry, looked up): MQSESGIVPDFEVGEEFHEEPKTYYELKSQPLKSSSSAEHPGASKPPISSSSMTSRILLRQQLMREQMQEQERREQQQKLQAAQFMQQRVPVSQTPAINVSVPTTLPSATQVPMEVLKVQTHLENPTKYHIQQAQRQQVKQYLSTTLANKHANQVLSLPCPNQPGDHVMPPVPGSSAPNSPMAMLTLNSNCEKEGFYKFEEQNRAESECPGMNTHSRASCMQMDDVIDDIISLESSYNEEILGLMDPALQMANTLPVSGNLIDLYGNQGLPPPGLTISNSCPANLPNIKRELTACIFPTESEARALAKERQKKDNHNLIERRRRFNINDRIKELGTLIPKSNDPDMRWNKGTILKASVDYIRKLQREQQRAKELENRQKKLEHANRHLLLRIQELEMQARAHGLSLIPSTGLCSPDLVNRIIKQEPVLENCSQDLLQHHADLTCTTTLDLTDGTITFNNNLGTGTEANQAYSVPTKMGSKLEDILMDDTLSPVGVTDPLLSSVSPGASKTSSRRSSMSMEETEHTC
GPR151 ag = human GPR151 activation | Q8TDV0 | hit rate 1% among 650,000 | PathHunter beta-arrestin GPR151 cells, luminescence | activation, % at 11.2 µM; in the data active = activation above about 4.9%;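 note: 0% = median of compound wells and 100% = cells with positive control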
GPR151 confirm = confirmation of human GPR151 activators. shares compounds with GPR151 ag. GPR151 PathHunter beta-arrestin cells, luminescence, 90 min; % of EA-reagent control over plate median. activation, % at 11.2 µM. 6,700 tested, under 10 active;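 active = mean percent activation across replicates above the confirmation screen cutoff of 4.91%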
GPR119 ag = activates human GPR119 in a GPR151 counter-screen; GPR119 PathHunter beta-arrestin cells, luminescence, 90 min; 0 = compound-well median, 100 = enzyme-acceptor control; activation, % at 11.2 µM; AID 1508611; shares compounds with GPR151 ag; hit rate 0.3% among 6,700;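 active = mean percent activation in the counterscreen above 29.09%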;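 note: counterscreen on off-target GPR119 to flag nonselective hits from the GPR151 activator screen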
Active calls of the source: *; . = not tested or not shown. Sampled rows, rich in hits. Any-hit rate of the full collection: about 3.5%.

SMILES | FBW7 activator | TEAD-YAP block | MITF primary | GPR151 ag | GPR151 confirm | GPR119 ag
CC1CN(C(=O)c2cccs2)CC(C)O1 (configuration not stated) | 0 | 9 | 2 | -1 | . | .
CC[n+]1c(C)n(CCCS(=O)(=O)O)c2cc(C#N)ccc21 | 0 | -11 | 18 | 0 | . | .
O=C(NCCSCc1ccc(Cl)cc1)c1ccc(CN2CCN(c3ccccc3)CC2)cc1 | 0 | 16 | 0 | 1 | . | .
CCN(CC)C(=O)C1CCCN(c2nc(NCc3ccccc3)c3ncn(C(C)C)c3n2)C1 (configuration not stated) | 0 | -4 | 1 | 1 | . | .
CC(NC(=O)CSc1nc2ccc(N)cc2s1)c1ccccc1 (configuration not stated) | 0 | 3 | -4 | 6.3* | 0 | -2
Cc1oc(-c2ccc(Cl)cc2)nc1CS(=O)CC(=O)NC(C)C (configuration not stated) | 0 | 3 | 6 | 9.4* | -1 | -9
CN1CCN(Cc2ccc(C#CCCO)cc2)CC1CCO (configuration not stated) | 0 | 0 | -10 | 5.0* | 0 | 0
O=C(CSc1nc2ccsc2c(=O)n1Cc1ccccc1)NCCC1=CCCCC1 | 0 | -7 | 5 | 8.7* | 1 | 4
COc1ccc(-c2nc(-c3ccc(F)cc3)cnc2N)cc1OC | 0 | -5 | -10 | -1 | . | .
COc1cc(/C=C2/N=C(c3ccccc3)NC2=O)cc(OC)c1OC | 0 | 3 | 2 | 5.4* | 0 | 2
CC1(C)CC(=O)C2=C(C1)OC1=C(C(=O)CC(C)(C)C1)C2c1ccc(I)cc1 | 0 | 11 | -1 | -1 | . | .
CN1CCCc2cc(CN3CCC4(CC3)CC4C(=O)Nc3ccc4c(c3)OCO4)ccc21 (configuration not stated) | 0 | -1 | -2 | 4.9* | 0 | -6
COc1ccc2ccccc2c1CN1CCN(CC(C)(C)C)C(CCO)C1 (configuration not stated) | 0 | -3 | 11 | 7.7* | 0 | -7
Cc1cc(C2C(C#N)=C(N)N(c3cccc(Br)c3)C3=C2C(=O)CC(C)(C)C3)c(C)s1 (configuration not stated) | 0 | -14 | -58 | 0 | . | .
Cc1ccc(Cl)cc1NC(=O)CSc1nc2ccccc2[nH]1 | 0 | -8 | 3 | 1 | . | .
CCOC(=O)c1ccccc1NC(=O)CN(c1ccccc1F)S(C)(=O)=O | 0 | 4 | -15 | 5.0* | 0 | 3
Cc1sc2nc(C(C)C)n3c(=O)n(CCN4CCCC4)nc3c2c1C | 0 | 8 | -2 | 11* | 0 | 3
C/C(=N\Nc1ccc([N+](=O)[O-])cc1S(=O)(=O)N1CCOCC1)c1cccs1 | 0 | 4 | -8 | 6.3* | 0 | -12
O=C(Cn1cc2c(n1)CCCC2)N1CCc2ccccc2C1 | 0 | 8 | 11 | 0 | . | .
CN(C)S(=O)(=O)c1ccc(-c2cn3ccccc3n2)cc1 | 0 | -7 | -1 | -2 | . | .
CC(CC(=O)Nc1ccc(F)cc1F)S(=O)(=O)c1ccc2c(c1)OCC(=O)N2 (configuration not stated) | 0 | 4 | 10 | 0 | . | .
COc1cc(C(=O)Nc2cc(C)c(O)cc2C)cc(OC)c1OC | 0 | 5 | -6 | 6.1* | 1 | 4
Cc1ccc(NC(=O)C(CC(=O)O)NCc2ccco2)cc1 (configuration not stated) | 0 | -6 | -5 | 7.6* | 0 | 3
Cc1ccc(Oc2cccc(NC(=O)c3cccc4ccccc34)c2)nn1 | 0 | 4 | 9 | 5.6* | 0 | -10
COc1cc(/C=N/Nc2nc3c(c(=O)[nH]c(=O)n3C)n2CC(C)O)ccc1O (configuration not stated) | 0 | 0 | 7 | -2 | . | .
SMILES | FBW7 activator | TEAD-YAP block | MITF primary | GPR151 ag | GPR151 confirm | GPR119 ag
COc1ccccc1CCN1C(=O)CCC1CCNCCOc1ccccc1 (configuration not stated) | 0 | -16 | -3 | 7.1* | 0 | 9
CCC(C)(C(=O)NC1CCCC1)N(C(=O)CNC(=O)c1ccccc1)c1ccccc1 (configuration not stated) | 0 | 5 | -2 | -1 | . | .
CCN1CCN(C(=O)C(CC(C)C)N2Cc3ccccc3C2=O)CC1 (configuration not stated) | 0 | -5 | 1 | 5.5* | 0 | -2
O=C(O)c1cc2c([nH]c1=O)CCCC2 | 0 | 1 | 6 | 1 | . | .
CCOC(=O)C(C#N)C(=O)c1ccc(N2C(=O)CCC2=O)cc1 (configuration not stated) | 1 | 14 | 9 | 6.6* | -1 | -10
COc1cc([C@@H]2c3cc4c(cc3C(OC3O[C@@H]5COC(C)O[C@H]5[C@H](O)[C@H]3O)C3COC(=O)[C@@H]32)OCO4)cc(OC)c1O (some centres not stated) | 0 | -26 | 8 | 0 | . | .
NC1(C(Cl)(Cl)Cl)Oc2ccc(Cl)cc2O1 (configuration not stated) | 0 | 11 | 46 | 9.9* | 0 | -3
O=C(NCc1ccco1)c1ccccc1NC(=O)C1CC(=O)N(c2ccc(Cl)cc2)C1 (configuration not stated) | 0 | 3 | 0 | 6.8* | 0 | 3
Fc1ccc(-c2nc(-c3ccccc3)no2)cc1 | 1 | -34 | 17 | 0 | . | .
COc1ccc(Cl)cc1NC(=O)CN(C)CC(=O)Nc1ccc(Br)cc1 | 0 | 5 | 6 | 7.5* | 1 | 1
c1ccc(CNc2nc(Nc3ccccn3)nc3c2ncn3-c2ccsc2)cc1 | 0 | 5 | 12 | -2 | . | .
O=C(CN1C(=O)[C@H]2CCCN2C(=O)c2ccccc21)Nc1cccc2ccccc12 | 0 | -2 | -12 | 6.8* | 1 | 1
Cc1ccc(NC(=O)C(Sc2ccccc2)c2ccccc2)cc1[N+](=O)[O-] (configuration not stated) | 0 | -2 | 14 | 8.4* | 0 | -10
COc1ccc(CN2CCN(Cc3ccccc3Br)CC2)cc1OC | 0 | -1 | 49 | 0 | . | .
O=C(NCC(=O)N1CCN(c2ccccc2)CC1)c1c(F)cccc1F | 0 | -9 | -3 | 6.0* | 1 | 9
NC(=O)c1cc(NC(=O)c2ccco2)ccc1N1CCCCC1 | 0 | -40 | -5 | 6.5* | 0 | 10
NC(=O)c1ccc(-c2nc(NC3CC3)c3ncn(-c4ccsc4)c3n2)cc1 | 0 | 14 | 11 | -2 | . | .
O=C(Nc1ccc2c(c1)OCO2)C1CC12CCN(C(=O)c1ccc(-c3ccco3)cc1)CC2 (configuration not stated) | 0 | 5 | -1 | 5.5* | -1 | 0
Cc1cc(C(=O)Nc2ccccc2C(F)(F)F)on1 | 0 | -6 | 7 | 5.3* | 1 | 4
COC(CN1C(=O)C(=O)/C(=C(/O)c2ccccc2)C1c1cccnc1)OC (configuration not stated) | 0 | 4 | 0 | 5.9* | 1 | 4
COc1ccc(CSc2ccc(C(=O)Nc3ccc(C)c(F)c3)cc2[N+](=O)[O-])cc1 | 0 | -5 | 20 | 0 | . | .
CSc1ccc(CNC(C)(C)CO)cc1 | 0 | 7 | 12 | 0 | . | .
CC(c1ccon1)N(C)C(=O)C1CC(Cc2ccc(F)cc2)=NO1 (configuration not stated) | 0 | -24 | 4 | -1 | . | .
CC1CCCC(C)N1C(=O)c1cc2nc(-c3cccs3)cc(C(F)(F)F)n2n1 (configuration not stated) | 0 | 6 | 1 | 5.4* | -1 | 3
